# Measurements as given in paper PMC4336329 (PLoS ONE, 2015).
# About 14,000 (4.5%) of roughly 310,000 compounds showed an effect of 50% or more. The effect is printed as a negative number. The list comes from a sample in which strong results are over-represented; it also holds similar structures and randomly drawn compounds.
# Biological target: human ether-à-go-go-related gene (hERG) potassium channel (human, UniProt Q12809)
# Assay: primary screen, population patch clamp on CHO cells stably expressing hERG; higher = less effect of the substance
# 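Also: peak tail current of the secondary pulse compared with the same well before compound.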
# human ether-à-go-go-related gene (hERG) potassium channel, sequence (Q12809 whole entry, looked up): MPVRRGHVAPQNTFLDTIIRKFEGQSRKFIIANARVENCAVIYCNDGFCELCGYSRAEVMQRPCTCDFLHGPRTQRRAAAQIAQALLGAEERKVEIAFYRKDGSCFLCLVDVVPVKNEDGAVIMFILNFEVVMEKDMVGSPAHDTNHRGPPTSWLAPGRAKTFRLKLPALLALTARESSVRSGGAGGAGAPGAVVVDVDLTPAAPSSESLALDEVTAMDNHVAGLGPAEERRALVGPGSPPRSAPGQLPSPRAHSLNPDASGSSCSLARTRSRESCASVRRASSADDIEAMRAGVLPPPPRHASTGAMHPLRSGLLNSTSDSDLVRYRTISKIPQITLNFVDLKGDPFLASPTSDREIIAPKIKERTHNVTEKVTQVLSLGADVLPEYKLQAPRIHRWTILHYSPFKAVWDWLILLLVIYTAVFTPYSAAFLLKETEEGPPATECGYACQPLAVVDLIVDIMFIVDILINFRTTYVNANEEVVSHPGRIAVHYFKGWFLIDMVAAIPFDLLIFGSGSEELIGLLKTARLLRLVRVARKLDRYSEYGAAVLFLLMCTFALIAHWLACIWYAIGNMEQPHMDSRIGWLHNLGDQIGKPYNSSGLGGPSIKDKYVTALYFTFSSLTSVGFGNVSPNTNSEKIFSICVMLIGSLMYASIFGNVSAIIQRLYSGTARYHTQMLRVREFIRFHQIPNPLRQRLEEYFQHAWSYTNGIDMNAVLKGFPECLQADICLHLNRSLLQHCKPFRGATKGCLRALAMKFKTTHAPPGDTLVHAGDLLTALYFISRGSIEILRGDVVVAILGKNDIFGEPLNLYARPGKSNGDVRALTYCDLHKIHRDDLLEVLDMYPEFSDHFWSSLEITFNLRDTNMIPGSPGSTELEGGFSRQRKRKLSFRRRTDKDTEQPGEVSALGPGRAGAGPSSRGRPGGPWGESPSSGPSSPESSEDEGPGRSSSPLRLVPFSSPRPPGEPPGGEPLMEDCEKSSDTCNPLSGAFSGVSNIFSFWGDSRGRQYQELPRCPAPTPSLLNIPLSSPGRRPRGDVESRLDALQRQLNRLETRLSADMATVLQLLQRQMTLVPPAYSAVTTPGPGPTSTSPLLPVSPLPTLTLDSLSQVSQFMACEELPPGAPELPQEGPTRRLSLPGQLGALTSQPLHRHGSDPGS
row,Structure (SMILES),"hERG current change (%, negative = inhibition) at 10uM [%]"
1,Cc1c(NC(=O)c2ccco2)cccc1C(=O)NN1C(=O)c2ccccc2C1=O,16.4
2,COc1ccc(CC(=O)NNC(=O)c2ccncc2)cc1,29.1
3,O=c1cc(-c2ccc([N+](=O)[O-])cc2)c2cc3c(cc2[nH]1)OCCO3,-12
4,Cn1c(CNc2ccccn2)c(C#N)c2ccccc21,-6.94
5,O=C(c1ccco1)N1N=C(c2ccccc2)CC1c1ccc2nccnc2c1 (stereo not shown),-45
6,Cc1nn(C)c(C)c1CNC(=O)Nc1cccc(Cl)c1,6.93
7,CCc1ccc(OCC(=O)NCC(c2ccc(Cl)cc2)N2CCCCC2)cc1 (stereo not shown),-6.4
8,CCc1cccc(NS(=O)(=O)c2c(C)nc3scc(C)n3c2=O)c1,9.84
9,Cc1ccc(C(=O)NCCCN2CCOCC2)o1,30.3
10,Cc1cccc(N2CCN(C(=O)CCCSc3nc4ccccc4[nH]3)CC2)c1C,-17.4
11,CCN(c1cccc(C)c1)S(=O)(=O)c1ccc2c(c1)NC(=O)CS2,-7.28
12,Cc1ccc(-c2ccc(S(=O)(=O)NCC3CCCO3)cc2)cc1 (stereo not shown),26.2
13,O=C(c1ccco1)N1CCN(Cc2cc(=O)c(OCc3ccc(F)cc3)co2)CC1,-62.2
14,Cc1ccc2c(Cl)cc(Cl)c(OCC(=O)N3CCOCC3)c2n1,-8.28
15,Cl.O=C(Nc1cccc(C(F)(F)F)c1)c1cccnc1N1CCN(c2ccccc2)CC1,7.25
16,CC(=O)Nc1ccc(S(=O)(=O)N2CCC(C(=O)NC3CCCC3)CC2)cc1,-0.813
17,CS(=O)(=O)Nc1ccc(C2=NN(C(=O)c3ccco3)C(c3ccc(F)cc3)C2)cc1 (stereo not shown),-81.1
18,Cc1ccc(-c2nnc(OCCN3CCOCC3)c3ccccc23)cc1,-43.4
19,OCCCn1c(CCNc2nc(-c3ccc(F)cc3)cs2)nc2cc(C(F)(F)F)ccc21,-32.3
20,N#Cc1nc(-c2ccco2)oc1N1CCN(c2cccc(Cl)c2)CC1,-16.1

row,Structure (SMILES),"hERG current change (%, negative = inhibition) at 10uM [%]"
1,Cc1cc(C)cc(Oc2c(C(F)(F)F)oc3cc(OCC(=O)O)ccc3c2=O)c1,4.25
2,O=C(C[n+]1cn(C(F)F)c2ccccc21)c1ccc(Br)cc1.[Br-],-9.95
3,COC(=O)CCc1nc2c(C#N)c(-c3ccc(Cl)cc3)ccn2n1,-2.07
4,CCOc1ccc(NC(=O)CN2CC(c3ccccc3)CC2=O)cc1 (stereo not shown),-19.9
5,O=C(Cc1n[nH]c(=O)c2ccccc12)Nc1cccc(S(=O)(=O)N2CCCC2)c1,-5.36
6,Cn1c(=O)c2sccc2n2c(CCCC(=O)N3CCN(c4ccccn4)CC3)nnc12,-11.1
7,CCC(C(=O)NCCCN(CC)Cc1ccccc1)n1nc(C)c2sc3ccccc3c2c1=O (stereo not shown),-68.1
8,O=C(NCc1ccc2c(c1)OCO2)c1cc(-c2ccncc2)nc2ccccc12,-67
9,CCc1ccc2nc(N(CCN(C)C)C(=O)c3ccc4ccccc4c3)sc2c1.Cl,0.369
10,CN(C(=O)c1ccc(OC2CCN(CCc3ccccc3)CC2)cc1)C1CCOC1 (stereo not shown),-25.3
11,CCCCCn1nc(C)c(/C=N\NC(=O)c2cc(C)oc2C)c1C,-65.5
12,Cc1cccc(-c2cc(C(=O)NCc3ccccn3)c3ccccc3n2)c1,-18
13,O=C(NCCCN1CCOCC1)c1cc(Cl)ccc1OCc1ccccc1,-55.7
14,O=C(c1ccc(Br)o1)N1CCN(c2ccccc2F)CC1,-4.94
15,CCOC(=O)C1=CC[C@H]2c3c(c4ccccc4n3C)C(=O)C1N2S(=O)(=O)c1ccc(C)cc1,-4.05
16,COCCN1CCN(C(=O)C2CCC(=O)N(CCc3ccccc3)C2)CC1 (stereo not shown),5.79
17,O=C(CN1C(=O)NC2(CCCC2)C1=O)N1CCN(S(=O)(=O)c2cccc(C(F)(F)F)c2)CC1,-5.43
18,COc1ccc(NC(=O)c2ccc(Br)c(S(=O)(=O)N3CCOCC3)c2)cc1,1.53
19,CCO.N#Cc1c(SC(C(=O)O)c2ccccc2)nc2c(c1-c1cccs1)CCCC2 (stereo not shown),25.2
20,O=C(c1ccc([N+](=O)[O-])cc1)N1CCC(n2nnc3cc(F)ccc32)CC1,-71.9

row,Structure (SMILES),"hERG current change (%, negative = inhibition) at 10uM [%]"
1,CCCCCCCN1CCC(=O)N([C@H](CO)Cc2ccccc2)CC1,-78.8
2,Cn1ccnc1COc1ccc(C=O)cc1,10.4
3,CN1CC(C(=O)c2ccc(F)cc2)C(c2c(F)cccc2Cl)C1 (stereo not shown),-65.7
4,COc1ccc(N2CC(C(=O)N/N=C/c3ccc(C)cc3)CC2=O)cc1 (stereo not shown),-18.8
5,CCOC(=O)Nc1sc(C(=O)N(C)C)c(C)c1C(=O)OCC,5.73
6,O=C(NCCCN1CCOCC1)NC12CC3CC(CC(C3)C1)C2,1.72
7,O=c1c2ccccc2nc(SCc2nc3ccccc3s2)n1CCCO,-4.88
8,Cc1cc(C)nc(N(C#N)Cc2ccccc2C)n1,-51.4
9,Cc1cc(NC(=O)CSc2nncc(=O)n2N)no1,1.99
10,c1ccc(Cc2nn3c(-c4ccncc4)nnc3s2)cc1,-38.6
11,Cc1cc(C)cc(OC(=O)CCN2C(=O)c3ccccc3C2=O)c1,-3.19
12,COc1ccc(CNC(=O)CCCn2ccc3cc(S(=O)(=O)N4CCCC4)ccc32)cc1,-52
13,Cc1c(C(=O)N/N=C/c2ccc(-c3ccccc3[N+](=O)[O-])o2)sc(N)c1C#N,12.1
14,O=C(C1CCC(CNS(=O)(=O)c2cccc3nsnc23)CC1)N1CCN(c2ccccn2)CC1 (stereo not shown),-53.9
15,CC1CCCCN1CCCNC(=O)c1cc(Br)c(Br)[nH]1 (stereo not shown),-64.9
16,CC(C)(C)c1ccc(C(=O)NCCN2CCOCC2)cc1,1.01
17,CC(C)CCCN1CCN=C1N(C)C,8.91
18,CC(=O)N1CCN(CC(O)Cn2c3ccccc3c3ccccc32)CC1 (stereo not shown),7.81
